# Assay results reported in publication PMC7862700, “An all-to-all approach to the identification of sequence-specific readers for epigenetic DNA modifications on cytosine”.
# Key:
# Test in all cases: DAPPL (digital affinity profiling via proximity ligation, sequencing); 10 mM Tris-HCl pH 7.5, 50 mM NaCl, 1 mM DTT, 4% glycerol, room temperature, 30 min; GST-TFs on glutathione beads, 16-mer random dsDNA library, 0.1% formaldehyde crosslink after washing; high values mean tight binding
# FEV = molecular target: T1, FEV (Homo sapiens, UniProt Q99581 1-238); conditions: protein: recombinant; tags: N-terminal GST; dsDNA, one strand shown
# T1 sequence: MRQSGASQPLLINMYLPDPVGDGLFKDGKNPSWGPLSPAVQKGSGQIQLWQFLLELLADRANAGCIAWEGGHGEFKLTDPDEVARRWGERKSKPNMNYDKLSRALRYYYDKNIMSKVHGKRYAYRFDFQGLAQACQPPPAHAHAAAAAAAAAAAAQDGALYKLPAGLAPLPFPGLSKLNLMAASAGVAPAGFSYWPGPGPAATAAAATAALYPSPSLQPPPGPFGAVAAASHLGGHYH
# Outline: (§1)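 The binding signal reported is, for every hexamer, its read frequency for a factor over its read frequency for the tag-only sample. Reads came from pools of yeast-expressed, GST-fused human transcription factors on glutathione beads, barcoded with DNA and mixed with that sample, which were incubated with 200 nmole of a random double-stranded 16-mer DNA library in Tris/NaCl/DTT/glycerol buffer at room temperature for 30 min. After washing, the pools were crosslinked with 0.1% formaldehyde, proximity-ligated with BsaI/T4 ligase for 1 h at 37 °C, PCR-amplified and sequenced on an Illumina NextSeq500.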
# ETV5 = ETV5 (Homo sapiens, UniProt P41161 1-510); conditions: protein: recombinant; tags: N-terminal GST; dsDNA, one strand shown
# Outline: as §1
# HSF1 = HSF1 (Homo sapiens, UniProt Q00613 1-529); conditions: protein: recombinant; tags: N-terminal GST; chain copies: 3; dsDNA, one strand shown
# Outline: as §1
# SPIC = molecular target: T2, SPIC (Homo sapiens, UniProt Q8N5J4 1-248); conditions: protein: recombinant; tags: N-terminal GST; dsDNA, one strand shown
# T2 sequence: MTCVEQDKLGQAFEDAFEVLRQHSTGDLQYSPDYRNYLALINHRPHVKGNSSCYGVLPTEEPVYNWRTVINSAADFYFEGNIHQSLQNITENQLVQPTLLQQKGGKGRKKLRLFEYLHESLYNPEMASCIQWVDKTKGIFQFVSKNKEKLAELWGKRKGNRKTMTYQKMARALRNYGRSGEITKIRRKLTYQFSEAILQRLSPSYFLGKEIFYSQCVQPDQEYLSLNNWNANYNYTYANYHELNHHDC
# Outline: as §1
# ELF4 = ELF4 (Homo sapiens, UniProt Q99607 1-663); conditions: protein: recombinant; tags: N-terminal GST; dsDNA, one strand shown
# Outline: as §1
# ELK4 = molecular target: T3, ELK4 (Homo sapiens, UniProt P28324-2 1-405); conditions: protein: recombinant; tags: N-terminal GST; dsDNA, one strand shown
# T3 sequence: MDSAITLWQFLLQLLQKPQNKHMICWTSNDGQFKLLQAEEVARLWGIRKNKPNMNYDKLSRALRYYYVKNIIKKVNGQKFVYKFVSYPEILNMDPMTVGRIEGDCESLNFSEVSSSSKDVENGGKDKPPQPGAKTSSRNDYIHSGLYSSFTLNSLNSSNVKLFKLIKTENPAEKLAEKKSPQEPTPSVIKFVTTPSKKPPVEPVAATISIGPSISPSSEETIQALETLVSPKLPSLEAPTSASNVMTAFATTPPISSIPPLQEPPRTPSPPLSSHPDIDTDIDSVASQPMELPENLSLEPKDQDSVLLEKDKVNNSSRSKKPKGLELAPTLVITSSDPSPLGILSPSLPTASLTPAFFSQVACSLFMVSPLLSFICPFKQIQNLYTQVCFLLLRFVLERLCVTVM
# Outline: as §1
# ETV2 = molecular target: T4, ETV2 (Homo sapiens, UniProt O00321 1-342); conditions: protein: recombinant; tags: N-terminal GST; dsDNA, one strand shown
# T4 sequence: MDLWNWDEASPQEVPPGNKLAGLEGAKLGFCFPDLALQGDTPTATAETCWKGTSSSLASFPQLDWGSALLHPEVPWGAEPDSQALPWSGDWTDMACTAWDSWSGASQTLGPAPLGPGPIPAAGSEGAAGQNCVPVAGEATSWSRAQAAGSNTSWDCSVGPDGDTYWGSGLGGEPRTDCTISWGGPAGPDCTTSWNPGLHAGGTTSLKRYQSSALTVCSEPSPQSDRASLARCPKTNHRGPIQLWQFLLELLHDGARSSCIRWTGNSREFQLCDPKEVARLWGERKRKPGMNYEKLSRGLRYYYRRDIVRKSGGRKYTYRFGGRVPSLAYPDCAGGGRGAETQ
# Outline: as §1
# ELF3 = molecular target: T5, ELF3 (Homo sapiens, UniProt P78545 1-371); conditions: protein: recombinant; tags: N-terminal GST; dsDNA, one strand shown
# T5 sequence: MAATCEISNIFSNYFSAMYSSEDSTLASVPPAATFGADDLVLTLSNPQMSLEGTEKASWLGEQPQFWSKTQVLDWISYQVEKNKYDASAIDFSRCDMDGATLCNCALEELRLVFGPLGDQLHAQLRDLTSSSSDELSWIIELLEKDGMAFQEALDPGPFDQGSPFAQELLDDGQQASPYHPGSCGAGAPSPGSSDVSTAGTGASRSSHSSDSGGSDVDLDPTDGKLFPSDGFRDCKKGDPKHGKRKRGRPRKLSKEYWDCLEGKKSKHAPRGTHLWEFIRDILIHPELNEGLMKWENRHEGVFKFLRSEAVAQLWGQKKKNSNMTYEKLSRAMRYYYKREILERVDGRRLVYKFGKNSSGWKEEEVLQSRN
# Outline: as §1
# CRX = CRX (Homo sapiens, UniProt O43186 1-299); conditions: protein: recombinant; tags: N-terminal GST; dsDNA, one strand shown
# Outline: as §1
# ETV1 = ETV1 (Homo sapiens, UniProt P50549 1-477); conditions: protein: recombinant; tags: N-terminal GST; dsDNA, one strand shown
# Outline: as §1
# ERF = molecular target: T6, ERF (Homo sapiens, UniProt P50548 1-548); conditions: protein: recombinant; tags: N-terminal GST; dsDNA, one strand shown
# T6 sequence: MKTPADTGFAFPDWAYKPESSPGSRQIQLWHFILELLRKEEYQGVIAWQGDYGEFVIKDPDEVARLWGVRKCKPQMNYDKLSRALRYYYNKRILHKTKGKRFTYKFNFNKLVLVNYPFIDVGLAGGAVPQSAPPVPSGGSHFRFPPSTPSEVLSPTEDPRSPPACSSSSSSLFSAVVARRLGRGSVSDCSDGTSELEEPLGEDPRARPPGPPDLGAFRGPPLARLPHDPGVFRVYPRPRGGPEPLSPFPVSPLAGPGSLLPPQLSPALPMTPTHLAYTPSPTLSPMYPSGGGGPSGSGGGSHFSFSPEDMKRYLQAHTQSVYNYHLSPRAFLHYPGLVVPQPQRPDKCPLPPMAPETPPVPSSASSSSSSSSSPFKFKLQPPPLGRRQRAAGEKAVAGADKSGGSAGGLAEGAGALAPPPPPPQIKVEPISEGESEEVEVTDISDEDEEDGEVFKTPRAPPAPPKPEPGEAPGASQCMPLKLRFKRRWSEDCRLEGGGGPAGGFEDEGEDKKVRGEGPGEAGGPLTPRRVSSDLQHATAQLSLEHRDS
# Outline: as §1
# ETV3L = molecular target: T7, ETV3L (Homo sapiens, UniProt Q6ZN32 1-361); conditions: protein: recombinant; tags: N-terminal GST; dsDNA, one strand shown
# T7 sequence: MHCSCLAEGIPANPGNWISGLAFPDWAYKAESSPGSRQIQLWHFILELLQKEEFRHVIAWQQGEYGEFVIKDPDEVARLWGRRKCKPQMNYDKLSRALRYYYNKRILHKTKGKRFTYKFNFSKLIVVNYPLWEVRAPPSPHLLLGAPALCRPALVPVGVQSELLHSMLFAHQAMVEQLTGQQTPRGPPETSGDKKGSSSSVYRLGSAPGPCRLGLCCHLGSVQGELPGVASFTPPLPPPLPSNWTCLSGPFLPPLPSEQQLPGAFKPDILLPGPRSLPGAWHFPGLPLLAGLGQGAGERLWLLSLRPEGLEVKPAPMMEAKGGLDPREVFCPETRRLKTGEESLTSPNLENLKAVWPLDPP
# Outline: as §1
# ETS2 = molecular target: T8, ETS2 (Homo sapiens, UniProt P15036 1-469); conditions: protein: recombinant; tags: N-terminal GST; dsDNA, one strand shown
# T8 sequence: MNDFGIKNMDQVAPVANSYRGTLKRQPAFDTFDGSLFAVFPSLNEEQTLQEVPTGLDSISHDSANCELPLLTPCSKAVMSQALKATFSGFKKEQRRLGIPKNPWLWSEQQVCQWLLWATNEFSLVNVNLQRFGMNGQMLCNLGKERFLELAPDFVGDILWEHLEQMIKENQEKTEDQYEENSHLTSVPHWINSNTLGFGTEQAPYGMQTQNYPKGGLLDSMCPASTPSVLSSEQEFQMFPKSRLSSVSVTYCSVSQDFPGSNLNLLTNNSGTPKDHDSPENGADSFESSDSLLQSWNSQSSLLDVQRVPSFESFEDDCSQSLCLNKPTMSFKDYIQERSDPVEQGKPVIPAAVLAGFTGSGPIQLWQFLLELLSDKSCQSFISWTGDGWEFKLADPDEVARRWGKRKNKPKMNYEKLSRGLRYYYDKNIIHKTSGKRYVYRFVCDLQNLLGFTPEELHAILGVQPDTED
# Outline: as §1
# SPDEF = molecular target: T9, SPDEF (Homo sapiens, UniProt O95238 1-335); conditions: protein: recombinant; tags: N-terminal GST; dsDNA, one strand shown
# T9 sequence: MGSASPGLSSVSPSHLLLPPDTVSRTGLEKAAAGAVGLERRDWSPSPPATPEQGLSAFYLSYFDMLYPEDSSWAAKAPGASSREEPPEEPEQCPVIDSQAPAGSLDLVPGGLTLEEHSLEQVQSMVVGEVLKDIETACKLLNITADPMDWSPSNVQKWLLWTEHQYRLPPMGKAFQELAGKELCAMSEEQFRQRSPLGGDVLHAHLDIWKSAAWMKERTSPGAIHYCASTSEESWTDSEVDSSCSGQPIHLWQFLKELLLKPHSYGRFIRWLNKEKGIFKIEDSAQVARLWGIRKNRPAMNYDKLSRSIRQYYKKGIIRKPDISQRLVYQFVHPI
# Outline: as §1
# ETV7 = molecular target: T10, ETV7 (Homo sapiens, UniProt Q9Y603 1-341); conditions: protein: recombinant; tags: N-terminal GST; dsDNA, one strand shown
# T10 sequence: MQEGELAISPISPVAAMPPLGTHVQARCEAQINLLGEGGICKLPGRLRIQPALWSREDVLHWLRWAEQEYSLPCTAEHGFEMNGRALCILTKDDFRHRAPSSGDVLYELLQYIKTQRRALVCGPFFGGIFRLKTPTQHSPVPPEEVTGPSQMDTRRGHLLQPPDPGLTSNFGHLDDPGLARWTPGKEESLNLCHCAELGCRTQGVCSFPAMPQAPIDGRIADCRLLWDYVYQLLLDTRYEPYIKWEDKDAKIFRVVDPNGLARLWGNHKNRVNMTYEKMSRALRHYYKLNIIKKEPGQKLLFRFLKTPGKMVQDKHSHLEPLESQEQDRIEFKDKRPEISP
# Outline: as §1
# ELF5 = molecular target: T11, ELF5 (Homo sapiens, UniProt Q9UKW6-2 1-255); conditions: protein: recombinant; tags: N-terminal GST; dsDNA, one strand shown
# T11 sequence: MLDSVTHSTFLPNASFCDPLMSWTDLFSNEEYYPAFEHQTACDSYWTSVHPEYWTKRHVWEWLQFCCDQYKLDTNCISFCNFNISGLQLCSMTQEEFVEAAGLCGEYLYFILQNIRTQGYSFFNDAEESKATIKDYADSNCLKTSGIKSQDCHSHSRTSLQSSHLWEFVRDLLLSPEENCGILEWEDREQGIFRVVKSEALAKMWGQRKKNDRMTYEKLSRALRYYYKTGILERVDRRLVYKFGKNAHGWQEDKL
# Outline: as §1
# ETV3 = molecular target: T12, ETV3 (Homo sapiens, UniProt P41162-2 1-143); conditions: protein: recombinant; tags: N-terminal GST; dsDNA, one strand shown
# T12 sequence: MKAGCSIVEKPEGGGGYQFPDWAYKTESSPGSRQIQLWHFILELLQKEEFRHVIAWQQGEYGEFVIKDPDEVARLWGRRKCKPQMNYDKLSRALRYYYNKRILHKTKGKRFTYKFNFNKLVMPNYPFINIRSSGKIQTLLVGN
# Outline: as §1
# ETV6 = ETV6 (Homo sapiens, UniProt P41212 1-452); conditions: protein: recombinant; tags: N-terminal GST; dsDNA, one strand shown
# Outline: as §1
# Sequence of CRX (O43186 whole entry): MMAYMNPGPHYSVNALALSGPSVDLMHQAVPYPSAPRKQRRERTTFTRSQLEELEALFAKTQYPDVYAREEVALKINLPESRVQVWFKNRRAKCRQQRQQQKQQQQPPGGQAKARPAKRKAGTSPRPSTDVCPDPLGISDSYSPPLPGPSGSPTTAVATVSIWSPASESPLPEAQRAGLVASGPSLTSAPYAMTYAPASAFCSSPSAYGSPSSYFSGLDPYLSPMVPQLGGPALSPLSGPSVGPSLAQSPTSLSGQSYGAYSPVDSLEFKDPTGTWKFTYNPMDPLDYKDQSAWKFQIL
# Sequence of ELF4 (Q99607 whole entry): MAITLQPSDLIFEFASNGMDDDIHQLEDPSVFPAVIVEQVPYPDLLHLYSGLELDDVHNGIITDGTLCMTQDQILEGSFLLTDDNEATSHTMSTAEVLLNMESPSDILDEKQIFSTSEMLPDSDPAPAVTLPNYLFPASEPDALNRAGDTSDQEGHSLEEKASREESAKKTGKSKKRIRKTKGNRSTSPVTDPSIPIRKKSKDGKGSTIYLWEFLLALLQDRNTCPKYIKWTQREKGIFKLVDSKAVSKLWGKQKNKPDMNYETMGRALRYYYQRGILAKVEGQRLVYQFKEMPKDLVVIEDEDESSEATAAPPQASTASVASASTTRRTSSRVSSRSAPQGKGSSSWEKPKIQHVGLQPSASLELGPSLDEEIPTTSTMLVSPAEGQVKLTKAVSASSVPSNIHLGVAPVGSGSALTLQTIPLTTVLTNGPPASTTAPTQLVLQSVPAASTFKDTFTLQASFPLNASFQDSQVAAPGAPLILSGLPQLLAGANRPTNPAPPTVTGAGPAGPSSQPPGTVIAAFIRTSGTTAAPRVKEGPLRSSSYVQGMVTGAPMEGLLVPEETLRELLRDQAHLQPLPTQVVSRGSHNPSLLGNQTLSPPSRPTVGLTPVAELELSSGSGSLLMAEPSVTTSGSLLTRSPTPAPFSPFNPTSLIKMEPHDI
# Sequence of HSF1 (Q00613 whole entry): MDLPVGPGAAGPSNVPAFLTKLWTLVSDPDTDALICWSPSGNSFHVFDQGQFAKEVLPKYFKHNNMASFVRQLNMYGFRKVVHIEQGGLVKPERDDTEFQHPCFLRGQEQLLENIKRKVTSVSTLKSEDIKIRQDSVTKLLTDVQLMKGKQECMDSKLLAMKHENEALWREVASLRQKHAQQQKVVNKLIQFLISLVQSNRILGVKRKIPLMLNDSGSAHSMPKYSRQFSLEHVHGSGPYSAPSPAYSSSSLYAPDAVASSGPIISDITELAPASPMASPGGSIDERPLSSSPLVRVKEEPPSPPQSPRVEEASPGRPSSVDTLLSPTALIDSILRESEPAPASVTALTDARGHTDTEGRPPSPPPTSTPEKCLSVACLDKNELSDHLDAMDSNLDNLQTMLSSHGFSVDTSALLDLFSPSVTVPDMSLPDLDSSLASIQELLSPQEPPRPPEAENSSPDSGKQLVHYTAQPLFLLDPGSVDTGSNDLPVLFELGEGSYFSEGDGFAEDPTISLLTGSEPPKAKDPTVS
# Sequence of ETV5 (P41161 whole entry): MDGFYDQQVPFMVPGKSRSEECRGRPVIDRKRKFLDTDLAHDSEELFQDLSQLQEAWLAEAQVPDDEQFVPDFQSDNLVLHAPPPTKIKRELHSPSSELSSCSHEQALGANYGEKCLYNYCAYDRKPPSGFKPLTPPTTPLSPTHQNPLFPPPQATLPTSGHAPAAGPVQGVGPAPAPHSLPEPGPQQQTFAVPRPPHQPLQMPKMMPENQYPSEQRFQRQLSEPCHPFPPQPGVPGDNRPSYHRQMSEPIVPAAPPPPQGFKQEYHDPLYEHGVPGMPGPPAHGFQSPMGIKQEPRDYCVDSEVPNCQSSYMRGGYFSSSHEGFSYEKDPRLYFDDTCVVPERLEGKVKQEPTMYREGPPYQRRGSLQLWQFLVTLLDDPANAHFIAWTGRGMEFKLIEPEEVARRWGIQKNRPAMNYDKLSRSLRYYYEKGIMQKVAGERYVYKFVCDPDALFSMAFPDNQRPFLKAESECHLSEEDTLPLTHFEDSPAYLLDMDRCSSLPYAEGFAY
# Sequence of ETV1 (P50549 whole entry): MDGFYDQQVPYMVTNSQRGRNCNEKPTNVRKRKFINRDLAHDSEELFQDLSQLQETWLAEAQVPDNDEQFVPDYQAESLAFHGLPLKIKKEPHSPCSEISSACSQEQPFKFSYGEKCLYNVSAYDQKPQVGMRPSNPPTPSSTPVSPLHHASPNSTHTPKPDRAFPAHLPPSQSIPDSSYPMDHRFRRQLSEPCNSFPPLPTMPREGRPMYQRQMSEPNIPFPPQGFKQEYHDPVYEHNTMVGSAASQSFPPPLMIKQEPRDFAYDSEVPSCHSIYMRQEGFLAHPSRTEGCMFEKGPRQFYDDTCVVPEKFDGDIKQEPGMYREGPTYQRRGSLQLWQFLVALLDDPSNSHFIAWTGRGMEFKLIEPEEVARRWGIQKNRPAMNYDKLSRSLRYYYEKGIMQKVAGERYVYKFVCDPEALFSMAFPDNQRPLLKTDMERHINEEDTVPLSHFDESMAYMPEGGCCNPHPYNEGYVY
# Sequence of ETV6 (P41212 whole entry): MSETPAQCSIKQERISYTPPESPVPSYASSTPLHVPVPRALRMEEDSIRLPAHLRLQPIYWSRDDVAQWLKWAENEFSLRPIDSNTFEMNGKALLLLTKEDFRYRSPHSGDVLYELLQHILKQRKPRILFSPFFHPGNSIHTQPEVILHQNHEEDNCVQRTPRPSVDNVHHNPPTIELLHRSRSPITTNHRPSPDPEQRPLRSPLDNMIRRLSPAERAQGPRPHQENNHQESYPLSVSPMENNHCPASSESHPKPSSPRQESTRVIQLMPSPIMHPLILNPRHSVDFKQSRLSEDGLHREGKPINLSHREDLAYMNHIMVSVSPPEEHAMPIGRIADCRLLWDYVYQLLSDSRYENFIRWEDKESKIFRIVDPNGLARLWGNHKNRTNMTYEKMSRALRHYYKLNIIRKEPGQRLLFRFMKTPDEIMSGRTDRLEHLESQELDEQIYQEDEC
sequence,measurement,setting,value
CCTATA,binding signal,FEV,"1.33 fold enrichment (6-mer frequency, TF over GST control)"
same,binding signal,ETV5,"1.31 fold enrichment (6-mer frequency, TF over GST control)"
same,binding signal,HSF1,"1.16 fold enrichment (6-mer frequency, TF over GST control)"
same,binding signal,SPIC,"1.35 fold enrichment (6-mer frequency, TF over GST control)"
same,binding signal,ELF4,"1.29 fold enrichment (6-mer frequency, TF over GST control)"
same,binding signal,ELK4,"1.4 fold enrichment (6-mer frequency, TF over GST control)"
same,binding signal,ETV2,"1.43 fold enrichment (6-mer frequency, TF over GST control)"
same,binding signal,ELF3,"1.15 fold enrichment (6-mer frequency, TF over GST control)"
same,binding signal,CRX,"1.34 fold enrichment (6-mer frequency, TF over GST control)"
same,binding signal,ETV1,"1.29 fold enrichment (6-mer frequency, TF over GST control)"
same,binding signal,ERF,"1.33 fold enrichment (6-mer frequency, TF over GST control)"
same,binding signal,ETV3L,"1.34 fold enrichment (6-mer frequency, TF over GST control)"
same,binding signal,ETS2,"1.42 fold enrichment (6-mer frequency, TF over GST control)"
same,binding signal,SPDEF,"1.45 fold enrichment (6-mer frequency, TF over GST control)"
same,binding signal,ETV7,"1.31 fold enrichment (6-mer frequency, TF over GST control)"
same,binding signal,ELF5,"1.39 fold enrichment (6-mer frequency, TF over GST control)"
same,binding signal,ETV3,"1.36 fold enrichment (6-mer frequency, TF over GST control)"
same,binding signal,ETV6,"1.39 fold enrichment (6-mer frequency, TF over GST control)"
